Pf Dd2 growth: inhibitors of Plasmodium falciparum Dd2 growth; P. falciparum Dd2 growth, SYBR Green, 72 h; hit rate 4.3% among 120,000; Potency, µM (series often up to 28.9 µM), without a hit: at the top dose activity, negative = inhibition, actives largely listed as inhibitors; active means well fitted inhibition curve with a large enough effect;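 further: plate controls were DMSO vehicle for no effect and reference drug for full effect; nearly all actives have a fitted effect of over 65% in size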
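Infected erythrocytes (Dd2, 0.3% parasitemia, 2.5% hematocrit final) are added to compound in RPMI-1640/Albumax II medium, grown 72 h at 37C in low oxygen, then lysed with saponin/Triton-X containing SYBR Green and read by fluorescence.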
Starred values were filed as active, the others as inactive; [ ] = another dose, or the depositor's remark. Only a selection was taken, and hits are over-represented in it overall. Potency means the concentration at half of the fitted maximal effect.

For Fc1ccccc1OCc1nc(C2CCCNC2)no1 (stereo not drawn) the results were Pf Dd2 growth inactive.
Screening O=C(CC1CCCC1)NC1CCN(c2cnn(Cc3ccccc3)c(=O)c2)CC1 returned Pf Dd2 growth inactive.
`O=C1c2[nH]nc(-c3ccccc3O)c2C(c2cccc(Br)c2)N1Cc1ccncc1` (stereo not drawn) gave Pf Dd2 growth -4%.
For Cc1ccn2c(Nc3ccc4c(c3)OCCO4)c(-c3ccc(Cl)s3)nc2c1 the results were Pf Dd2 growth -3%.
`CCC(=O)N1CCCN(CC)C2(CCOCC2)C1` gave Pf Dd2 growth -15%.
Screening Cc1cc(C[C@@H]2COC[C@@H]2NC(=O)c2cnc(Nc3ccccc3)nc2)on1 returned Pf Dd2 growth -7%.
OCc1cc2n(n1)CCCN(Cc1cccc(OCc3ccccn3)c1)C2 was read as Pf Dd2 growth 7%.
Cn1cc(CNC(=O)C[C@@H]2C[C@H]3O[C@H](CNCc4ccncc4F)[C@@H](O)[C@H]3O2)cn1 was read as Pf Dd2 growth 13%[44.1 µM].
O=C1NC[C@@H](CCC(=O)N2CCc3ccccc32)N2C[C@@H](NS(=O)(=O)c3ccc(F)cc3)C[C@@H]12 was read as Pf Dd2 growth inactive.
Screening O=C(Nc1ccc(F)c(Cl)c1)c1cc(S(=O)(=O)N2CCCc3ccccc32)ccc1F returned Pf Dd2 growth 10µM*.
CN1C(=O)C(CC(=O)NC2CC2)=C2CCCCC21 (stereo not drawn) was read as Pf Dd2 growth -12%.
For c1cncc(-c2noc(CCc3nc(C4CCOC4)no3)n2)c1 (stereo not drawn) the results were Pf Dd2 growth -3%.
Screening CCCNC(=O)CN1C(=O)c2c(c3ccccc3n2C)C1c1ccc(OC)cc1 (stereo not drawn) returned Pf Dd2 growth 9%.
`CCCS(=O)(=O)NCc1cccnc1Oc1cccc(C(F)(F)F)c1` gave Pf Dd2 growth -22%.
For CNC(=O)c1noc([C@@H]2CC(F)(F)CN2C(=O)c2cccc(C)c2)n1 the results were Pf Dd2 growth 1%.
Screening CC(C)n1cc2cc(C(=O)N3CCN(c4ccc(F)cc4)CC3)sc2c1 returned Pf Dd2 growth -6%.
`Cc1noc2c(-c3cnn(C)c3)cc(-c3cccs3)nc12` gave Pf Dd2 growth 2%[44.1 µM].
Screening CC(C)c1nnc(C2CN(C(=O)C3(c4ccccc4)CC3)CC23CCOCC3)o1 (stereo not drawn) returned Pf Dd2 growth -19%.
For O=C(NCc1ccccc1Cl)C1CCN(C(=O)c2ncn3c2COC(c2ccccc2)C3)CC1 (stereo not drawn) the results were Pf Dd2 growth -20%.
Screening Cc1nn2c(c1-c1ccccc1OCc1ccccc1)N(Cc1cccc(O)c1)CCC2 returned Pf Dd2 growth 2.2µM*.
`Cc1ccccc1-c1noc(CCC(=O)N2CCC3(CCCNC3)C2)n1` (stereo not drawn) gave Pf Dd2 growth -25%.
Screening COc1cccc(C(=O)N2CCC(C(=O)N3CC[C@@](C)(O)[C@@H](O)C3)CC2)c1 returned Pf Dd2 growth -4%.
`CCC(=O)Nc1ccc2nc(SCCOc3ccccc3)sc2c1` gave Pf Dd2 growth inactive.
For CCC1=Nc2cc(C(=O)NCc3ccc(F)cc3)ccc2Sc2ccc(C)cc21 the results were Pf Dd2 growth 5.6µM*.
`O=C(c1ccc(Br)o1)N1CCC(n2cnnc2C2CC2)CC1` gave Pf Dd2 growth -13%.
For O=C1N(C2CCN(S(=O)(=O)c3cnc[nH]3)CC2)C(c2ccncc2)C12CCCCC2 (stereo not drawn) the results were Pf Dd2 growth -4%.
For CC(C)c1ccc(NC(=O)c2cc(S(=O)(=O)NC3CCCCC3)ccc2F)cc1 the results were Pf Dd2 growth 7.9µM*.
COc1ccc(-c2nc(C)nc3c2CCN(C(=O)c2ccc4c(c2)OCO4)CC3)cc1 was read as Pf Dd2 growth inactive.
CCOC(=O)C1CCCN(C(=O)C2CC(c3ccc(CC)cc3)CN(C(=O)c3ccoc3)C2)C1 (stereo not drawn) was read as Pf Dd2 growth 1.1µM*.
`O=C(NCCc1noc(C(F)(F)F)n1)[C@H]1CCC[C@H](O)C1` gave Pf Dd2 growth -1%.
`COc1cccc(CN2CC[C@H](c3nc4ccccc4[nH]3)C2)c1` gave Pf Dd2 growth -21%[44.1 µM].
Screening Cc1ccc(C)c(N2CCN(CCCNC(=O)c3cnn(-c4ccc(F)cc4)c3C3CCN(C(=O)OC(C)(C)C)CC3)CC2)c1 returned Pf Dd2 growth 1.3µM*.
For CCN(CC)S(=O)(=O)N(C)CC1CCCN(CCc2ccccc2OC)C1 (stereo not drawn) the results were Pf Dd2 growth 2.8µM*.
`Cc1cnc(C(=O)NC2C[C@H]3CC[C@@H](C2)N3C(=O)C2CCOCC2)cn1` (stereo partly drawn) gave Pf Dd2 growth 7%.
For CCNC(=O)O[C@@H]1CC[C@]2(C)C(CC[C@@H](O)[C@H]2CC(=O)NCc2ccc(F)cc2)[C@]1(C)CO (stereo partly drawn) the results were Pf Dd2 growth -5%.
Screening COc1ccc(C(=O)N2CCC(N3C(=O)C(OC)C34CCOCC4)CC2)cc1 (stereo not drawn) returned Pf Dd2 growth -9%.
`Cc1c(CC(=O)NC2CCOCC2)c2c(n1Cc1ccc(F)cc1)CCCC2=O` gave Pf Dd2 growth -13%.
`Cn1nccc1CN1CCCC2(C1)NC(=O)c1ccccc1O2` (stereo not drawn) gave Pf Dd2 growth 8%[44.1 µM].
For CCOC(=O)C1=CN(CC(=O)Nc2cccc(Cl)c2)S(=O)(=O)N=C1C the results were Pf Dd2 growth -5%.
Screening CCCCNc1cc(N2CCN(C3CCCCC3)CC2)c2noc3c2c1C(=O)c1ccccc1-3 returned Pf Dd2 growth 2.5µM*.
For Cc1noc(C)c1-c1cc(-c2cnn(C)c2)cn2cncc12 the results were Pf Dd2 growth -9%[44.1 µM].
Screening Cc1ccc(CSC2=Nc3ccccc3C3=NC(CC(=O)NCc4cccs4)C(=O)N23)c(C)c1 (stereo not drawn) returned Pf Dd2 growth 13%.
Screening Clc1ccccc1C1(c2ccnc(NCc3ccncc3)n2)CCNCC1 returned Pf Dd2 growth -10%.
`COc1cccc(C(=O)NCC2CCCN(Cc3ccccn3)C2)c1OC` (stereo not drawn) gave Pf Dd2 growth -21%.
For O=C(CC[C@H]1NC(=O)c2ccccc2NC1=O)Nc1nnc(Cc2ccccc2)s1 the results were Pf Dd2 growth -4%.
`O=C(NCc1ccccc1)N1CC[C@H](c2nc3ccc(F)cc3[nH]2)C1` gave Pf Dd2 growth inactive.
O=C(C1CCCC1)N1CCc2nc(-c3ccccc3)nc(-c3ccc(Cl)cc3)c2C1 was read as Pf Dd2 growth 4µM*.
Screening CC(C)CCNC[C@H]1O[C@H](Cc2cc(-c3ccc(F)cc3)on2)CC[C@@H]1O returned Pf Dd2 growth 3.5µM*.
`CN1C(=O)C(CC(=O)NCCCN2CCc3ccccc3C2)=C2CCCCC21` (stereo not drawn) gave Pf Dd2 growth -22%.
`CN(Cc1cn(-c2ccccc2)nn1)Cc1noc2c1CCCC2` gave Pf Dd2 growth 3%.
Screening COc1cccc(-c2cc(-c3ccc(=O)[nH]c3)c3cncn3c2)c1 returned Pf Dd2 growth inactive.
For CCN1CCCC2(Cc3ccccc3CN(C(=O)c3ccccc3)C2)C1 (stereo not drawn) the results were Pf Dd2 growth 10µM*.
For CC(=O)N1CCc2cc(Br)cc(S(=O)(=O)CCC(=O)N3CCN(c4cccc(C)c4C)CC3)c21 the results were Pf Dd2 growth -24%.
For CCOc1ccccc1C(=O)N[C@@H]1CN(c2ccncn2)C[C@H]1CO the results were Pf Dd2 growth 31%.
COc1ccc(OC)c(S(=O)(=O)N2CCCCCCN(C)C(=O)CC2)c1 was read as Pf Dd2 growth -15%.
